Source: PubChem BioAssay (National Center for Advancing Translational Sciences (NCATS))
Only a selection was taken, and hits are over-represented in it overall.
KDM5B inhibitor = blocks human KDM5B histone demethylase activity | Q9UGL1 | KDM5B demethylase, FDH-coupled NADH fluorescence (FDH is formaldehyde dehydrogenase) | Potency, µM (series often up to 57.7 µM), actives largely listed as inhibitors | 220,000 compounds, 2.6% hits; active = well fitted inhibition curve with a large enough effect; also: 0% is about no effect; nearly all actives have a fitted effect of over 70% in size
Target sequence (Q9UGL1 whole entry, looked up): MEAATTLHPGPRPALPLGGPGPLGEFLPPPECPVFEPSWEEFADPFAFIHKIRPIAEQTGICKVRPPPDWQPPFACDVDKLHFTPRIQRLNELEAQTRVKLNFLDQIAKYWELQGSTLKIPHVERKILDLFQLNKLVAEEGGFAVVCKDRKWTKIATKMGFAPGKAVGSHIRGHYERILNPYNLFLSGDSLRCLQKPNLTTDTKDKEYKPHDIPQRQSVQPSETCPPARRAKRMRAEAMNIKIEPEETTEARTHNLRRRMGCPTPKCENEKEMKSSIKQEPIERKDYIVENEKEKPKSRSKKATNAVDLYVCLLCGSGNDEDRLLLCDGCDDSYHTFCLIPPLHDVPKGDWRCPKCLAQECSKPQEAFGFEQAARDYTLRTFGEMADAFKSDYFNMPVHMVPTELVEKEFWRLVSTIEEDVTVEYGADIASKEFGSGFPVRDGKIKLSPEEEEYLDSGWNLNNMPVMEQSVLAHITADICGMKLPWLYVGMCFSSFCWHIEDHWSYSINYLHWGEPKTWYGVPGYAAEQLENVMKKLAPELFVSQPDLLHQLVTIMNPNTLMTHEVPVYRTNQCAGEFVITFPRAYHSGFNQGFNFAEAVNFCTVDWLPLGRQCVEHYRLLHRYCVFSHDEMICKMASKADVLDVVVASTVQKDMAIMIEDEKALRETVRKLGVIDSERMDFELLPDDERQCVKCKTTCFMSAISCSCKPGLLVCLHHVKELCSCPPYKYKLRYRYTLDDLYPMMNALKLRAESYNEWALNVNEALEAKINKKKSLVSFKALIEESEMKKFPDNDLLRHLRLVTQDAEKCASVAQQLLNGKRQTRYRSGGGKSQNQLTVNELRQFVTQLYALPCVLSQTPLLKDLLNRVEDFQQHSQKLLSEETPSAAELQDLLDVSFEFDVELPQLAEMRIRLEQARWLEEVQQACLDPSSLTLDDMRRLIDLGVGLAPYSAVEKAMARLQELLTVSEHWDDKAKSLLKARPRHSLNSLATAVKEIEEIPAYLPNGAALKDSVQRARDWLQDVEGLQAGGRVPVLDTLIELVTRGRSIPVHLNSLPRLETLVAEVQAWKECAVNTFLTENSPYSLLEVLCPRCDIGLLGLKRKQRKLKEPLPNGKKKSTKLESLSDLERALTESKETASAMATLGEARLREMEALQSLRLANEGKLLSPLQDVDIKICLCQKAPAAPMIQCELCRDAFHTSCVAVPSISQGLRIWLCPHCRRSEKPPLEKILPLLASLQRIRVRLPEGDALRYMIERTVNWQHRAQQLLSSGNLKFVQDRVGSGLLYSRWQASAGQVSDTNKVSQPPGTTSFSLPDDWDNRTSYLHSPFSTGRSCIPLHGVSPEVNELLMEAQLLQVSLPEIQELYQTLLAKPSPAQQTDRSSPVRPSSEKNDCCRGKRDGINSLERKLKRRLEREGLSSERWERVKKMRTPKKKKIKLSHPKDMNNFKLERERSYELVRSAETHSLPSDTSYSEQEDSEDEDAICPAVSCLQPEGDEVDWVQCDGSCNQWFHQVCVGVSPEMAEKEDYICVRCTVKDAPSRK
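KDM5BΔAP (200 nM final) in 50 mM HEPES pH 7.5, 0.01% Tween-20 was preincubated 10 min at RT with compound over a concentration range. Substrate mix (H3K4me3 12.5 µM, α-KG 25 µM, Fe²⁺, ascorbate, NAD⁺, FDH) was added, and NADH fluorescence change over 30 min gave dose-response curves.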
Starred values were filed as active, the others as inactive; i = inactive. Potency is read from the fitted curve at half-maximal effect.

SMILES	KDM5B inhibitor
O=S(=O)(Cc1ccccc1)N1CCC(OC2CCN(Cc3cccnc3)CC2)CC1	i
Cc1cc(C)c2c(n1)SCC(=O)N2CCCC(=O)NCc1ccccc1Br	i
CC(C)CCn1c(=O)n(CC(=O)O)c(=O)c2c3c(sc21)COC(C)(C)C3	i
CC(=O)Nc1ccc(CC(=O)Nc2cccc3cccnc23)cc1	i
COCc1nn2c3c(cnc2c1-c1ccccc1)C(=O)CC(c1ccccc1)C3 (stereo not drawn)	i
CCC(C)C(=O)N1CCCC2CCCCC21 (stereo not drawn)	i
O=C(NCC1CC1)c1noc(-c2ccc[nH]c2=O)n1	i
Cn1cc(CN2CCOC[C@H]2c2ncc(-c3ccc(F)cc3F)[nH]2)c2ccccc21	i
Cc1cc(C)c(S(=O)(=O)N2CCC(n3c(CC(C)C)nc4cccnc43)CC2)c(C)c1	i
O=C(c1cc(C2CC2)nc2c1c(C1CCCN1)nn2-c1ccccc1)N1CCOCC1 (stereo not drawn)	i
Cn1nccc1-c1ncc2c(n1)OCCN(Cc1ccccc1)C2=O	i
CN(C)c1ncc2c(n1)C(C)(C(=O)NCC1CC1)CCC2 (stereo not drawn)	32µM*
CCOc1cc(/C=C/C(=O)c2ccc(OCC(=O)O)c(OC)c2)cc(Cl)c1O	i
Cc1ccccc1-c1[nH]nc2ncc(-c3ccsc3)nc12	32µM*
O=C(NC[C@H]1O[C@@H](CC(=O)N2CCN(c3ccccc3)CC2)[C@H](O)[C@@H]1O)c1ccccc1	i
O=C(NCCN1CCCCC1)c1ccc(-c2ccc(N3CCSCC3)nc2)cc1	28µM*
c1ccc(Cc2noc(-c3nc(-c4ccc5c(c4)OCO5)no3)n2)cc1	35µM*
Cc1noc(C)c1CC(=O)N1CCCC2(C1)Nc1cccnc1NC2=NC1CCCC1 (stereo not drawn)	25µM*
Cc1ccc(NC(=O)CSc2nnc3n(CC(C)C)c(=O)c4cc(F)ccc4n23)c(C)c1	i
COc1ccc(-c2nc(C3CC(=O)N(c4ccc(C)cc4)C3)no2)c(OC)c1 (stereo not drawn)	25µM*
CCc1ccc(N2CC(c3noc(-c4ccncc4)n3)CC2=O)cc1 (stereo not drawn)	i
CCOC(=O)CCCOc1cccn2c(=O)c(-c3cc(C)n(-c4cccc(C)c4)n3)c(C)nc12	28µM*
COC(=O)c1ccc(COC(=O)c2csc3c2CCCC3)o1	i
Cc1nc(CN2CC3(CCN(C)C3)c3cc(C(=O)Nc4ccccc4)ccc32)cs1 (stereo not drawn)	i
Cc1c(C(=O)N2CCOCC2)cnn1-c1ccccc1F	i
SMILES	KDM5B inhibitor
O=C(c1ccccc1Br)N(Cc1cccc2[nH]ccc12)C1CC1	i
Cc1ccc(N(Cc2ccccc2)C(=O)c2cccs2)cc1	i
C#CCNC(=O)c1onc(-c2ccc(Cl)cc2)c1[C@H](C)O	i
Cn1ccn2ncc(C(=O)N3CCC(N4CCCC(C(=O)N5CCCC5)C4)CC3)c12 (stereo not drawn)	i
COc1ccc(-c2ccc3nc(-c4cccc(Cl)c4)oc3c2)c(OC)c1OC	7.9µM*
CC(Sc1nc2ccccc2[nH]1)C(=O)NC(N)=O (stereo not drawn)	i
Cc1ccccc1-c1cn[nH]c1C1CCN(C(=O)c2cnn3ccccc23)CC1	22µM*
Cc1cccc(N2CCN(C(=O)CN3CC4(CCCCC4)CC3=O)CC2)n1	32µM*
Cc1ccc(NC(=O)C2(CCO)CCN(c3ncccn3)C2)cc1 (stereo not drawn)	28µM*
CNC(=O)c1ccn2nccc2c1	i
O=C(NCCNC(=O)c1cc2ccccc2[nH]1)C(=O)NC1CCCC1	i
COc1cccc(-c2cc3c(=O)n(CCNC(=O)C4CCCCC4)ccn3n2)c1	i
COc1ccc(NC(=O)c2cc3n(n2)CC(c2ccc(Cl)cc2)OC3)cc1 (stereo not drawn)	i
O=C(Nc1ccc(Cl)cc1Cl)C1C2CC/C=C\CC/C=C/CCC21 (stereo not drawn)	i
CCC(=O)N1CCN(c2nc3c(s2)CC(C(=O)NCc2cccs2)CC3)CC1 (stereo not drawn)	i
CCn1c(COc2cc(C)ccc2Cl)n[nH]c1=S	i
O=C(Nc1ccc(Cl)c(Cl)c1)c1n[nH]c(=O)c2ccccc12	i
O=C(c1ccc(N2CC3CC(C2)[C@H]2CCCC(=O)N2C3)nc1)N1CCOCC1 (stereo partly drawn)	i
O=C1COc2ccc(-c3ccccc3)nc2CN1CCOc1ccccc1	i
O=C(Nc1ccc(Cl)nc1)c1ccn2cncc2c1	i
Cc1ccc(C(=O)O)c(OCC(=O)NCc2ccco2)c1	i
COc1ccc(C(=O)NCC2(COc3ccccc3)C[C@@H](O)[C@@H](O)C2)cc1 (stereo partly drawn)	i
COc1cccc(CNC(=O)CCC2CCN(S(=O)(=O)c3ccc(C)cc3)CC2)c1	i
O=S(=O)(c1cccnc1)N1CCCC2(C1)Nc1cccnc1NC2=NCc1ccccc1 (stereo not drawn)	28µM*
COc1ccc(CC(=O)N2CC[C@@H](CC(=O)O)[C@@H](CCN(C)CCN(C)C)C2)cc1	i
SMILES	KDM5B inhibitor
COc1ccc2[nH]c3c(c2c1)CCNC31CCN(Cc2ccc(F)c(F)c2)CC1	i
Cc1cc(=O)oc2cc(OCC(=O)NCCC3CCN(Cc4ccccc4)CC3)ccc12	i
CC1(C)CC(CC(=O)O)(c2cccc(C(F)(F)F)c2)CCO1 (stereo not drawn)	i
COc1ccc(CC2CN(Cc3cccc(-n4cccn4)c3)CCO2)cc1 (stereo not drawn)	i
O=Cc1ccccc1-n1ccnc1	i
C/C(CC(C)C)=N\NC(=O)c1cccc(C)c1	i
COc1cccc(-c2nnn(CC(=O)N3CCC(c4nc5ccccc5s4)CC3)n2)c1	i
CCn1ccnc1CN(C)c1cc(C2CC(N)C2)nc(COC)n1 (stereo not drawn)	i
CO[C@H]1C[C@@H](O)C12CCN(C(=O)CCc1ccc(-c3cccs3)o1)CC2	14µM*
CCNC(=O)N(C1CC1)C1CCOC2(CCN(C(=O)c3n[nH]c4ccccc34)CC2)C1 (stereo not drawn)	i
COc1ccc(CNC(=O)c2cc3c(N4CCCC4)nc(C)cn3n2)c(OC)c1	28µM*
COc1ccc2[nH]c3c(c2c1)CCN(C)C31CCN(C(=O)c2cn(C)cn2)CC1	25µM*
O=C(Cc1c(F)cccc1Cl)OCC(=O)C12CC3CC(CC(C3)C1)C2	i
O=C(c1ccno1)N1C[C@@H]2OCC(=O)N(Cc3ccccc3)[C@@H]2C1	i
CCc1nc2c(c(-c3ccc(Cl)cc3)n1)CCN(Cc1ccc(N(C)C)cc1)CC2	i
Cc1cnc(CC2CCCN(C(=O)C3(c4ccccc4)CC3)C2)n1Cc1ccc(F)cc1 (stereo not drawn)	i
CC(Cl)C(=O)NC(=O)NCc1ccccc1 (stereo not drawn)	i
O=C1CCC2(CCN1CC1CC1)CCN(C(=O)C1CC=CC1)CC2	i
N#Cc1ccccc1COc1ccc(C(=O)c2ccc(F)cc2)cc1	i
COC(=O)CNC(=O)c1nc(-c2ccc(F)cc2)c2cnccn12	40µM*
Cc1noc2c(-c3cn[nH]c3)cc(-c3cccc(C(F)(F)F)c3)nc12	i
Cc1ccc(C#N)c(N2CCCC(c3n[nH]c(=O)n3-c3ccccc3)C2)n1 (stereo not drawn)	32µM*
COc1ccccc1N1CCN(C(=O)C(CC(C)C)NC(=O)C2CCCCC2)CC1 (stereo not drawn)	i
CCc1noc(-c2ccn3c(CNC(=O)C4CCC4)nnc3c2)n1	i
OCCNc1cc(N2CCCC(CO)(Cc3ccccc3F)C2)ncn1 (stereo not drawn)	i
O=C(CN1CCOC1=O)N1CCC(Cc2nncn2-c2ccccc2)CC1	i
Cc1noc(-c2cccs2)c1C(=O)NC(C)c1cccc2ccccc12 (stereo not drawn)	32µM*
O=C(CCCc1ccccc1)N1CCN(C(=O)c2nnn3c2COC(c2ccccc2)C3)CC1 (stereo not drawn)	i
CCN(CC)CC1CCN(C(=O)c2ccc3cc[nH]c3c2)CC1	i
Cc1n[nH]c(C)c1/C=C/C(=O)c1ccc(F)c(F)c1	i
